Here are results for 38 molecules from PubChem BioAssay (EPA / NIEHS).

“And” between values parts separate entries of the source, which are not always exact repeats. Equal values may be shown once. Records with an inconclusive call do not appear. Where a structure was tested more than once in an assay, its records may differ in their call. The source made the active and inactive calls. How the source made its calls: active means hit-call score of the fitted dose curve at least 0.9, where 1 is the maximum; inconclusive means response in the unintended direction; inactive means score below 0.9.

This assay can be described thus: TOX21_p53_BLA_p4_viability: Viability Assessment in the Tox21 HCT-116 p53 Agonism Beta-lactamase Assay, Phase 4 (AID 2283597).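 Further: hits lower the luminescence signal meaning cytotoxicity.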 From the text: TOX21_p53_BLA_p4 is a cell-based, single-readout assay that uses HCT116, a human intestinal cell line, […] in a 1536-well plate.TOX21_p53_BLA_p4_viability is an assay readout measuring cellular ATP content and detected with CellTiter-Glo Luciferase-coupled ATP quantitation.TOX21_p53_BLA_p4_viability used a type of viability reporter where loss-of-signal activity can be used to understand changes in the cell viability. Furthermore, this assay endpoint can be referred to as a secondary readout, because this assay has produced multiple assay endpoints where this one serves a viability function. To generalize the intended target to other relatable targets, this assay endpoint is annotated to the cell cycle intended target family, where the subfamily is cytotoxicity.
Thawing Method: Place 14 mL of pre-warmed thaw medium into a 15 mL of conical tub. Remove the vial of cells to be thawed from liquid nitrogen and thaw rapidly by placing at 37C in a water bath with gentle agitation for 1-2 minutes. Decontaminate the vial by wiping with 70% ethanol before opening in a biological safety cabinet. Transfer the vial contents drop-wise into 14 mL of thaw medium in a sterile 15-mL conical tub. Centrifuge cells at 900 rpm for 4 minutes and resuspend in thaw medium. Transfer contents to the T75 tissue culture flask containing Thaw Medium and place flask in a humidified 37C/5% CO2 incubator. Switch to growth medium at first passage.Propagation Method: Aspirate medium, rinse once in DPBS, add 0.25% Trypsin/EDTA and swirl to coat the cell evenly. Add an equal volume of Growth Medium to inactivate Trypsin after 2-3 minutes incubation at 37C. Centrifuge cells at 900 rpm for 4 minutes and resuspend in growth medium. Cell should be passage or fed at least twice a week.Assay Protocol: Harvest cells from culture in growth medium and resuspend in assay medium. 2.2 Dispense 4000 cells/5 uL/well into 1536-well black/clear bottom plates using a Multidrop dispenser. After the cells were incubated at 37C for 5 hours, 23 nL of compounds dissolved in DMSO were transferred to the assay plate by a PinTool resulting in a 217-fold dilution. Incubate the plates for 16 hours at 37C, 5% CO2. Add 1 uL of 6X LiveBLAzer FRET B/G (CCF4-AM) Substrate Mixture to each well using a BioRAPTR dispenser and incubate the plates at room temperature for 2 hours. Measure fluorescence intensity at 460 and 530 nm emission and 405 nm excitation by an Envision detector. Data is expressed as the ratio of 460nm/530nm emissions. Add 4 uL of Cell-titer Glo to each well using BioRAPTR and incubate the plates at room temperature for […]. For cell viability readout that measures cytotoxicity, 4 ul/well of CellTiter-Glo reagent was added into the assay plates using a Flying Reagent Dispenser. After 30 min incubation at room temperature, the luminescence intensity in the plates was measured using a ViewLux plate reader.
On to `O=S(=O)(O)c1cccc2c(S(=O)(=O)O)cccc12`, for which the outcome was inactive.

Consider `Clc1nc(C(Cl)(Cl)Cl)c(Cl)c(Cl)c1Cl`, for which the call was inactive.

For `CCCCCCCCCCCCCCCCCC(=O)OCC(CC)CCCC` (stereo not given), the call was inactive.

Regarding `CCCCCCCCCCCCCCCC(=O)O`, the result was inactive.

For the molecule `CC1(C)[C@H]2CC[C@]1(C)[C@H](O)C2`, the call was inactive.

In the case of `O=C(O)c1snc(Cl)c1Cl`, the call was inactive.

Regarding `O=[N+]([O-])c1ccc(Nc2ccc(Nc3ccccc3)c(S(=O)(=O)O)c2)c([N+](=O)[O-])c1`, the result was inactive.

As to `CO[Si](CCCn1c(=O)n(CCC[Si](OC)(OC)OC)c(=O)n(CCC[Si](OC)(OC)OC)c1=O)(OC)OC`, the call was inactive.

Regarding `N#Cc1ccccc1`, the molecule was called inactive.

Consider `Cc1ccccc1C=O`, for which the outcome was inactive.

For `Cc1ccc(O)c(C(C)(C)C)c1`, the half-maximal activity concentration (AC50) (usually the concentration giving half of the maximal activity seen) was 46.1 µM (active) and 52.5 µM (active).

Turning to `O=C(Nc1ccccc1)c1cc([N+](=O)[O-])ccc1Cl`, the call was inactive.

Consider `CC(C)(N)CO`, for which the result was inactive.

With `Nc1ccc(S(=O)(=O)O)c(N)c1`, the result was inactive.

With `C=CC(=O)OCC(O)COc1ccccc1` (stereo not given), the AC50 is 48.2 µM (active).

Take `OCCN1CCNCC1`: the outcome was inactive.

In the case of `CCC(=O)OCCC(C)CCC=C(C)C` (stereo not given), the molecule was classed as inactive.

Take `O=C1CCc2ccccc2O1`: the result was inactive.

Turning to `O=C1O[C@@H]2[C@@H](O)[C@H](O)O[C@@H]2[C@H]1O`, the result was inactive.

Consider `O=C(O)C[C@H](O)C[C@H](O)/C=C/c1c(C2CC2)nc2ccccc2c1-c1ccc(F)cc1`, for which the result was inactive.

For the molecule `CCCCCC(=O)OCCc1ccccc1`, the molecule was called inactive.

Take `O=C(Cl)c1cccc(C(=O)Cl)c1`: the molecule was classed as inactive.

As to `CCn1c2ccccc2c2cc(N)ccc21`, the molecule was classed as inactive.

Consider `CC1=CCC(O)(C(C)C)CC1` (stereo not given), for which the molecule was called inactive.

`O=C1c2ccccc2C(=O)N1SC1CCCCC1`: the molecule was classed as inactive and the AC50 was 49.3 µM (active).

As to `CNCCO`, the molecule was classed as inactive.

Turning to `CC(=O)[O][Al][O]C(C)=O`, the outcome was inactive.

In the case of `CC(C)(C)c1cc(CCC(=O)NN)cc(C(C)(C)C)c1O`, the outcome was inactive.

Consider `COc1ccc(NC(=O)CC(C)=O)cc1`, for which the result was inactive.

Regarding `CC(=O)Nc1ccccc1O`, the molecule was classed as inactive.

With `O=C(O)Cc1cccc2ccccc12`, the result was inactive.

With `COC(=O)c1ccc(C)cc1`, the call was inactive.

As to `Nc1ccc(S(N)(=O)=O)cc1`, the result was inactive.

`Cc1ccc(C(=O)c2cc(O)c(O)c([N+](=O)[O-])c2)cc1`: the AC50 is 46.1 µM (active) and the molecule was classed as inactive.

Turning to `CNC(=O)Oc1ccc2c(c1)[C@]1(C)CCN(C)[C@@H]1N2C`, the molecule was called inactive.

As to `CCCCCCCCC=O`, the molecule was classed as inactive.

In the case of `CC(C=O)Cc1ccc(C(C)C)cc1` (stereo not given), the result was inactive.

As to `C=CC(=O)NCOCC(C)C`, the outcome was inactive.
